From ChEMBL document CHEMBL3988442, “University of Dundee, Small-Polar-MMV Screening Library” (2021)
For some of these results: Entries with a potency or affinity are not part of this list.

What was measured:
Design in all cases: scale not given: direction of the effect not stated beside the values
[1] = target: Protein translocase subunit SecA (Escherichia coli (strain K12)) (UniProt P10408); test: Assay to Identify E. coli SecA ATPase Inhibitors; assay type: functional; details: 30 µM
[2] = target: T1, Ubiquitin-activating enzyme e1, putative (Leishmania donovani (strain BPK282A1)) (UniProt E9BSI1); test: Leishmania donovani Ubiquitin Activating Enzyme (LdE1); assay type: functional; details: 30 µM
T1 sequence (whole entry): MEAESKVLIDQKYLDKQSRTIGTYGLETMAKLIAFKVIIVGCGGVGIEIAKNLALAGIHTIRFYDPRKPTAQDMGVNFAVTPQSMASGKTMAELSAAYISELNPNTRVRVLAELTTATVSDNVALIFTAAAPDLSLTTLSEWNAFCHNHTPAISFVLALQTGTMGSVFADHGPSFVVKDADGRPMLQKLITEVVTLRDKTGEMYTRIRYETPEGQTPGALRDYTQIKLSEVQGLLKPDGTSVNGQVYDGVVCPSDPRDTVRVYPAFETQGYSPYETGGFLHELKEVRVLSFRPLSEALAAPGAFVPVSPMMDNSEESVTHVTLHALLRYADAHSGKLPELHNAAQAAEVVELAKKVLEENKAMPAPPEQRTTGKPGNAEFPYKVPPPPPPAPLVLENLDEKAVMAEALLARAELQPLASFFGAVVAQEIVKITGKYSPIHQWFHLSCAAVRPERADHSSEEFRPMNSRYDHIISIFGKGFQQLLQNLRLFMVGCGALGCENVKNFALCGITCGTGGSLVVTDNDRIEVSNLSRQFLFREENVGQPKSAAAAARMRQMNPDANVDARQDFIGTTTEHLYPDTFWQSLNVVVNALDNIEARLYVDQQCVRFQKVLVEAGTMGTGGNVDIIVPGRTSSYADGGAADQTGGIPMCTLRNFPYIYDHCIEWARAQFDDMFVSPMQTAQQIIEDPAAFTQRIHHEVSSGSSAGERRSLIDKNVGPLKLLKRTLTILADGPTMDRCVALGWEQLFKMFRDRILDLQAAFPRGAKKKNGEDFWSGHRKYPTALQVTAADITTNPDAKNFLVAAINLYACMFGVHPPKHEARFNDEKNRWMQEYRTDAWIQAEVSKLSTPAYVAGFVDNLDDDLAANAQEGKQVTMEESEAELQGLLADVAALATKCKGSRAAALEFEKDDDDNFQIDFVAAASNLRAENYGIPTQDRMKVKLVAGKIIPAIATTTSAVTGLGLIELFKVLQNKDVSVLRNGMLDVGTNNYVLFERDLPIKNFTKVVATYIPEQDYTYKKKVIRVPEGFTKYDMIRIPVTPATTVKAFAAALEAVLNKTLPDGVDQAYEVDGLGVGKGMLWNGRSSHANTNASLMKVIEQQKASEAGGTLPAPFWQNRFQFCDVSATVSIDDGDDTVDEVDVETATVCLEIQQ

[3] = target: T2, Aspartate--tRNA(Asp/Asn) ligase (Mycobacterium tuberculosis (strain ATCC 25618 / H37Rv)) (UniProt P9WFW3); test: Assay for Asp RNA synthetase-1 from Mycobacterium tuberculosis; assay type: functional; details: 30 µM; note: in the data most compounds retested in dose-response had high values
T2 sequence (whole entry): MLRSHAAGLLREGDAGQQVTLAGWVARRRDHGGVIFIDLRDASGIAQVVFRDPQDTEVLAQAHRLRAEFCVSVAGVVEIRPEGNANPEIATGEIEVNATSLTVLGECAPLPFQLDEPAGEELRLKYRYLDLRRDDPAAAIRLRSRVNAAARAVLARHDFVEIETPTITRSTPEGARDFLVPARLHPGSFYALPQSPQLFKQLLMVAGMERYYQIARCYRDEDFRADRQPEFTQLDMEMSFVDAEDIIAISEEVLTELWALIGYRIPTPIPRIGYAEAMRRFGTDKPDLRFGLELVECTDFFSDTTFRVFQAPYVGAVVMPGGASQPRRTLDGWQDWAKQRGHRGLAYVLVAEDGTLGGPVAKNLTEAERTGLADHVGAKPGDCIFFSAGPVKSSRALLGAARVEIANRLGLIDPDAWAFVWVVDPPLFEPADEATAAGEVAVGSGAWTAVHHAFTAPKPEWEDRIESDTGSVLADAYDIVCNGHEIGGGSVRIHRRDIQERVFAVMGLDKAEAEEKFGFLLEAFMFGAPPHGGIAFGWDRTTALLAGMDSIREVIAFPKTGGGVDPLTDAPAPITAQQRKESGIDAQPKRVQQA

[4] = target: AMP-activated protein kinase, AMPK (Homo sapiens) (UniProt P54646+O43741+P54619+Q9UGJ0+Q9Y478+Q13131+Q9UGI9); test: AMP-dependent Kinase enzyme assay. An in vitro enzyme assay that detects ADP turnover that is directly proportional to AMPK activity. This uses naive AMPK that is activated during the assay with MK-8722; assay type: functional; details: 30 µM
[5] = target: Sialic acid-binding Ig-like lectin 9 (Homo sapiens) (UniProt Q9Y336); test: Hs-Siglec9 ALPHAscreen SOP 20170721; details: 10 µM
[6] = tested on: Trypanosoma cruzi; test: Trypanosoma cruzi phosphomannomutase and mannose-1-phosphate guanylyltransferase assay; assay type: functional; details: 10 µM
[7] = target: T3, Arginase-2, mitochondrial (Homo sapiens) (UniProt P78540); test: in vitro enzyme assay to detect the production of urea directly proportional to the activity of Arginase II; assay type: functional; details: 33.3 µM; note: in the data most compounds retested in dose-response had high values
T3 sequence (whole entry): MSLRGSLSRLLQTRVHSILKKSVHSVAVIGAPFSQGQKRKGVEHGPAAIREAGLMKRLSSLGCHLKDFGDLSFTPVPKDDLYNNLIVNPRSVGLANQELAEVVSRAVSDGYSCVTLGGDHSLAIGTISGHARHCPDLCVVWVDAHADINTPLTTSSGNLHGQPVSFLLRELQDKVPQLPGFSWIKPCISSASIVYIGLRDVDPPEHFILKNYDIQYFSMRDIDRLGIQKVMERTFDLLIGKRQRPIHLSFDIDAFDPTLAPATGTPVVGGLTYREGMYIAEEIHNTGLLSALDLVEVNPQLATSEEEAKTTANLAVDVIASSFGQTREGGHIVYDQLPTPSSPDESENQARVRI

[8] = target: T4, Proteasome subunit beta (Trypanosoma cruzi) (UniProt O96673); test: Trypanosoma cruzi proteasome chymotrypsin-like activity (TcProtChymo) assay.; note: in the data most compounds retested in dose-response had high values; assay type: functional; details: 9.37 µM
T4 sequence (whole entry): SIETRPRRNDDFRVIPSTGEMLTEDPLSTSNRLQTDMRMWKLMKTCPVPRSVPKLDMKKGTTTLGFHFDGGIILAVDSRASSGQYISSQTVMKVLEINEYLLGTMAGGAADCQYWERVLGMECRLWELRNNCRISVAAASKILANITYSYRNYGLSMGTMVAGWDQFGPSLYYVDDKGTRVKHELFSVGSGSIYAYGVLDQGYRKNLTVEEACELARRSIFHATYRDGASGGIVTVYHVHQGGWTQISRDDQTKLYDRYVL

[9] = organism: Homo sapiens; test: To identify inhibition of the IFN signalling (Jak-Stat) pathway via expression of an eGFP reporter gene under the control of an IFN-stimulated response element (ISRE) containing MxA promoter.; assay type: functional; details: 30 µM
[10] = target: Shiga toxin 2 (Escherichia coli O157:H7) (UniProt P09385+P09386); test: E. coli 0.157:H7 Shiga Toxin SOP - stx2 screening assay; assay type: functional; details: 30 µM
[11] = target: T5, Tyrosyl-tRNA synthetase, putative (Trypanosoma cruzi (strain CL Brener)) (UniProt Q4DSP6); test: Trypanosoma cruzi tyrosyl tRNA synthetase (TcYRS) _High Tyrosine SOP; assay type: functional; details: 30 µM; note: in the data most compounds retested in dose-response had high values
T5 sequence (whole entry): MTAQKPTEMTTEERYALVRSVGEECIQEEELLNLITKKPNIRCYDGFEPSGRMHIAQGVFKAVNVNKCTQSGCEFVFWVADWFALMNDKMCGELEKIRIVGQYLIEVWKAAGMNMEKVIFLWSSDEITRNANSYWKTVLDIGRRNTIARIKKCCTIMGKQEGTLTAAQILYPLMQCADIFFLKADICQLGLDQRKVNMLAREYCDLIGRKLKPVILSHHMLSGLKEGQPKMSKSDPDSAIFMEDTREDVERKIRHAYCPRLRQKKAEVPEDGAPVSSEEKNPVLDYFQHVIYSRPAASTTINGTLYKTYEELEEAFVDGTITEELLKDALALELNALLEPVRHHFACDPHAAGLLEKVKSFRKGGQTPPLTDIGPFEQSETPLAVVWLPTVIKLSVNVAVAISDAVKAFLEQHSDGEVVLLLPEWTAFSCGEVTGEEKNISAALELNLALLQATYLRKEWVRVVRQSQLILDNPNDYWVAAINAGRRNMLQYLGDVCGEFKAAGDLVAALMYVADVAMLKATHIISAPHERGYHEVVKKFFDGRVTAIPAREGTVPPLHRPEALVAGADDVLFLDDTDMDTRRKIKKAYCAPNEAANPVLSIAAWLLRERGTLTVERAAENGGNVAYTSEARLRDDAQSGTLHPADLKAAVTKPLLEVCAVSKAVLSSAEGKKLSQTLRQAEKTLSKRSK

[12] = target: T5, Tyrosyl-tRNA synthetase, putative (Trypanosoma cruzi (strain CL Brener)); test: Trypanosoma cruzi tyrosyl tRNA synthetase (TcYRS) SOP; assay type: functional; details: 30 µM
[13] = target: Chromo domain-containing protein 1 (Saccharomyces cerevisiae (strain ATCC 204508 / S288c) (Baker's yeast)) (UniProt P32657); test: ScCHD-1 Enzyme Inhibition Assay; assay type: functional; details: 30 µM; note: in the data most compounds retested in dose-response had high values
Chromo domain-containing protein 1 (Saccharomyces cerevisiae (strain ATCC 204508 / S288c) (Baker's yeast)), sequence (P32657 whole entry, the tested form may be a part): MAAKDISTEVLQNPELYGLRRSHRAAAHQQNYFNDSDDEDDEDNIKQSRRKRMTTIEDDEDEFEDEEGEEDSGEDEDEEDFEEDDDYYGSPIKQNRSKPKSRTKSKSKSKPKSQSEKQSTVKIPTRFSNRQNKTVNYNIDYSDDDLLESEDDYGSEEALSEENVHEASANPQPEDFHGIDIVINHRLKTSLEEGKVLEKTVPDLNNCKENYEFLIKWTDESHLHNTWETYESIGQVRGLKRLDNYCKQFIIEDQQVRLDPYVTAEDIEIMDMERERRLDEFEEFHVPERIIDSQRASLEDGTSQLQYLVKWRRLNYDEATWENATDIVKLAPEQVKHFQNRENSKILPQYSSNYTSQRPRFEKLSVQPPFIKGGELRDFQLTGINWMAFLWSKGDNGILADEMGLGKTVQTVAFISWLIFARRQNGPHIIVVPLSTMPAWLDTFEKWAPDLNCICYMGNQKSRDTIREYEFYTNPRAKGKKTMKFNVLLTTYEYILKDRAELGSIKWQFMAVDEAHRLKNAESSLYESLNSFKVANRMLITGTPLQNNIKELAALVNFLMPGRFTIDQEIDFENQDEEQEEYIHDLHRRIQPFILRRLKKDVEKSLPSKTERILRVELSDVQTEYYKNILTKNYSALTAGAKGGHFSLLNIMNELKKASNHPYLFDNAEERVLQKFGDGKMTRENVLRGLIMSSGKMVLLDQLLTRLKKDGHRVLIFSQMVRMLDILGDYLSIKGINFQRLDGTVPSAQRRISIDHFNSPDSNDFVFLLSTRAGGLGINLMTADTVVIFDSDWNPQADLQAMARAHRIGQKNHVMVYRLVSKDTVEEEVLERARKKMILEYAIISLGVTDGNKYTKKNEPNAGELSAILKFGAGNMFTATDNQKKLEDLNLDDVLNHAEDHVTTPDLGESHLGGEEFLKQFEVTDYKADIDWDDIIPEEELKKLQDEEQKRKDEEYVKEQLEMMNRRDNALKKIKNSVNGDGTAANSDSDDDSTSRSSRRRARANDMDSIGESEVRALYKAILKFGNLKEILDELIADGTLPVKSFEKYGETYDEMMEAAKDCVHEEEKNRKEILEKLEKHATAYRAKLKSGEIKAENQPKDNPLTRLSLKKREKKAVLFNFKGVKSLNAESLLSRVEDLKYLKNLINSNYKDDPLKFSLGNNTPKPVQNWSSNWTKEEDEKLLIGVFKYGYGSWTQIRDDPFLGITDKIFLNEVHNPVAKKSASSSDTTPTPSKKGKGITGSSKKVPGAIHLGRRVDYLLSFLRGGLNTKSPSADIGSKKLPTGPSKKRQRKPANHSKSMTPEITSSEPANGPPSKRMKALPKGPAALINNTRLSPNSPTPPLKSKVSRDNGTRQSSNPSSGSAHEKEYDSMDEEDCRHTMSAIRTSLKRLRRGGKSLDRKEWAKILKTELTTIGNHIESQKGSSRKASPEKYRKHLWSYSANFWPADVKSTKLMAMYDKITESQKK

Protein translocase subunit SecA (Escherichia coli (strain K12)), sequence (P10408 whole entry): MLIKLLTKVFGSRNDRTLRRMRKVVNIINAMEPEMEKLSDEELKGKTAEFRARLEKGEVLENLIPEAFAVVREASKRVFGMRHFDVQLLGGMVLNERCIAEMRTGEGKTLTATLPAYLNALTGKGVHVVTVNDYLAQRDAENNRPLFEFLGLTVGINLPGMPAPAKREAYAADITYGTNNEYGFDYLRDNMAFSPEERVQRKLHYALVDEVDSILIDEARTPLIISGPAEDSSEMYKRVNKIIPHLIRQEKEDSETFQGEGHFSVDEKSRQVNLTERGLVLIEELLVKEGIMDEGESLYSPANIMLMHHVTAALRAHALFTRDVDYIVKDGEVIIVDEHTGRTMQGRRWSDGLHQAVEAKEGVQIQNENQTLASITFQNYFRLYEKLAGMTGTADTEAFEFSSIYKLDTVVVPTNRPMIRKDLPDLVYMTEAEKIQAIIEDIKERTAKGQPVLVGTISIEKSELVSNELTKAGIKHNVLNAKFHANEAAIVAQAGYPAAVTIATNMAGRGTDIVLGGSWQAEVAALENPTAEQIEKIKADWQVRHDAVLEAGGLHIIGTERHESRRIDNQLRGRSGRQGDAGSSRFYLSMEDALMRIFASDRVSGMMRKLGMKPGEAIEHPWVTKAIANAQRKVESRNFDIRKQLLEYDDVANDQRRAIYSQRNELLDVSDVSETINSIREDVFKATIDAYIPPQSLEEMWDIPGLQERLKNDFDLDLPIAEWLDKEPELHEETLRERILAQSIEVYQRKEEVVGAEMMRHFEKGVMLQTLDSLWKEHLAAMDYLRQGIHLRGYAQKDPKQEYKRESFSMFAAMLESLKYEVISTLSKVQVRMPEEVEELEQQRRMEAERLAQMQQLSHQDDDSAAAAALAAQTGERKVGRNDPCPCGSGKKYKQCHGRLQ
Sialic acid-binding Ig-like lectin 9 (Homo sapiens), sequence (Q9Y336 whole entry): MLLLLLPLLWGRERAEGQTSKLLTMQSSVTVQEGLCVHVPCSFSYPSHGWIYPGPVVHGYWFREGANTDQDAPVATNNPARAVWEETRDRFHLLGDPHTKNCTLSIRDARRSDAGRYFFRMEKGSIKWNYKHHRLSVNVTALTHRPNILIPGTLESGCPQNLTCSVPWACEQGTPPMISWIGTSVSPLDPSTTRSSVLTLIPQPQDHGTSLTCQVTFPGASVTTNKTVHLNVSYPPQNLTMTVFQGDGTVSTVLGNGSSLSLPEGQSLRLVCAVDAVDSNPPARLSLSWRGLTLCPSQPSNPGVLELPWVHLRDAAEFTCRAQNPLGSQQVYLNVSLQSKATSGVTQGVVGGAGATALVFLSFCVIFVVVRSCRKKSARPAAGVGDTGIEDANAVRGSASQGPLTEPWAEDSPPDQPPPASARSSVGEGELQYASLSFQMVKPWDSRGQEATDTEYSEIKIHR

SMILES | Percent Effect [1] [%] | Percent Effect [2] [%] | Percent Effect [3] [%] | Percent Effect [4] [%] | Percent Effect [5] [%] | Percent Effect [6] [%] | Percent Effect [7] [%] | Percent Effect [8] [%] | Percent Effect [9] [%] | Percent Effect [10] [%] | Percent Effect [11] [%] | Percent Effect [12] [%] | Percent Effect [13] [%]
Cc1cc(CN2CC[C@H]3C[C@H](c4nccs4)O[C@@H]3C2)no1 | 2.63 | -2.7 | -1.08 | 5.99 | 4.06 | -1.47 | 0.319 | 12.9 | -4.4 | 3.88 | 0 | 0 | 7.66
Cc1cccc(CN2CC[C@@H]3[C@@H]2CCN3C(=O)c2ccno2)n1 | -0.832 | -2.7 | 3.7 | -8.15 | -3.73 | 6.84 | -1.67 | 12.1 | -11.7 | -15.7 | -13.9 | 1.22 | 94
Cc1ccc(N2CCO[C@H]3CN(CC4CC4)C[C@H]32)nn1 | -4.5 | 2.7 | -6.1 | 0.95 | -5.02 | 7.14 | -0.319 | 19.6 | -33.8 | 1.42 | 1.08 | 7.69 | 5.67
CCN1C[C@H]2C[C@H](C(=O)NCc3cccnc3)[C@@H](C1)O2 | -1.53 | 0 | 4.45 | -69.3 | 5.53 | 1.07 | 2.23 | 11.1 | -10.6 | 2.21 | 3.24 | 10.3 | 2
O=C(C1CCC1)N1CCC2(CC1)OCCO2 | -3.54 | -2.63 | -4.73 | 2.75 | 1.15 | -1.85 | 7.1 | 6.04 | 5.13 | -1.29 | 0 | 5.2 | -0.64
Cc1c(CC(=O)N2CCN(CC(F)(F)F)CC2)nnn1-c1ccccc1 | -3.34 | 10.4 | 12.8 | -2.43 | 2.86 | -2.65 | 2.76 | 10.8 | 11.9 | -45.5 | 4.3 | 8.64 | -1.92
CN(CCc1ccc(F)cc1)Cc1nc2c(cnn2C)c(=O)[nH]1 | -6.94 | 21.1 | -1.46 | -5.8 | 1.02 | 2.33 | -6.47 | 14.5 | 2.88 | 14.7 | 10.3 | 23.5 | -6.22
O=C(CC1CC1)N[C@@H]1CN(Cc2ccncc2)C[C@@H]2CCCO[C@@H]21 | 0.104 | 5.33 | -1.92 | -0.724 | -5.17 | 2.12 | -47.1 | 8.38 | -8.9 | -6.38 | 5.21 | 7.5 | -4.5
O=C(Cc1ccc(O)c(Cl)c1)N1CCN(CC2CC2)[C@@H]2CS(=O)(=O)C[C@@H]21 | -7.75 | -1.39 | 4.65 | -2.21 | 15.8 | -1.46 | 0 | 7.54 | -5.81 | -19.1 | -2.1 | -2.56 | -1.95
CC(C)(C)n1cc(C2=CCN(CCc3ccccc3)CC2)cn1 | 0.726 | 1.39 | -2.65 | -7.35 | -1.87 | 5.93 | 24.3 | 14.7 | 11.7 | -75.6 | 6.32 | 12.8 | -5.1
